Bioassay records from PubChem.
KCNQ2 block – inhibitors of rat KCNQ2 potassium channel | AID 2156 | 310,000 tested, 1.1% active | CHO-K1 KCNQ2, FluxOR thallium flux, 20 min; stronger effect = lower value | B-score at 10 µM;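 active = fluorescence ratio B-score at most minus 3 library SDs, with starting brightness B-score within 2 library SDs, cut at about -5.5 in these data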
KCNQ2 enhance – KCNQ2 (rat) channel potentiation. O88943. CHO-K1 KCNQ2, FluxOR thallium flux fluorescence; stronger effect = higher value. B-score at 10 µM. 310,000 tested, 0.54% active;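 active = fluorescence ratio B-score at least 3 SD of library B-scores, with initial fluorescence B-score within 3 of them, cut at about 5.3 in these data; same plate scores as AID 2156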;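 note: B-score of peak minus minimum over baseline fluorescence ratio after K+ and Tl+ stimulus; positive B-score means potentiation of KCNQ2 with more thallium influx and brighter signal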
Numbers stand for hits. An excerpt weighted towards active compounds, which were near 1.6% of everything screened.

`COc1cccc(CN(C)C(=O)c2cc(-c3ccc(OC)c(OC)c3)nc3ccccc23)c1` gave KCNQ2 block -6 and KCNQ2 enhance inactive.
For COc1ccccc1NC(=O)C1CCN(S(=O)(=O)c2cccc3nonc23)CC1 the results were KCNQ2 block inactive and KCNQ2 enhance inactive.
For Cc1c(NC(=S)NC(=O)c2sc3ccccc3c2Cl)cccc1C(=O)O the results were KCNQ2 block inactive and KCNQ2 enhance inactive.
For COC(=O)c1sccc1NC(=O)c1c(Cl)cnn1C the results were KCNQ2 block inactive and KCNQ2 enhance inactive.
For O=C(NC(=S)N1CCc2ccccc21)c1ccccc1 the results were KCNQ2 block inactive and KCNQ2 enhance 14.
Screening OC(c1ccccc1)(C1CCCCC1)C(CN1CCOCC1)c1ccccc1 (stereo not given) returned KCNQ2 block -5.66 and KCNQ2 enhance inactive.
Cc1ccc(CSCCNC(=O)CSCc2ccc([N+](=O)[O-])cc2)cc1 was read as KCNQ2 block inactive.
`Cc1ccc(N(C)S(=O)(=O)c2cccc(C(=O)NCC(c3cccs3)N3CCOCC3)c2)cc1` (stereo not given) gave KCNQ2 block -6.8 and KCNQ2 enhance inactive.
C=CCn1c(=S)sc2c(=O)[nH]cnc21 was read as KCNQ2 block inactive and KCNQ2 enhance inactive.
`Cc1ccc(C(c2c(C)n(C)n(-c3ccccc3)c2=O)c2c(C)n(C)n(-c3ccccc3)c2=O)s1` gave KCNQ2 block inactive.
`CCOc1ccc2oc(C(=O)NC3CCN(Cc4ccccc4)CC3)c(C)c2c1` gave KCNQ2 block inactive and KCNQ2 enhance inactive.
Screening O=C(Nc1ccc2ccccc2c1)C(c1ccccc1)C1CCCC1 (stereo not given) returned KCNQ2 block -5.7 and KCNQ2 enhance inactive.
For CCCn1c(NCc2cccc(OC)c2O)nc2ccccc21 the results were KCNQ2 block inactive.
Screening Cc1nnc(NC(=O)CSc2nnc(CC(=O)Nc3ccccc3C)n2C)s1 returned KCNQ2 block inactive.
O=C(Nc1ccc(F)cc1)C1CC2CCC1C2 (stereo not given) was read as KCNQ2 block inactive and KCNQ2 enhance inactive.
Screening O=C(CSc1nnc(Cc2ccccc2)n1Cc1ccco1)NC12CC3CC(CC(C3)C1)C2 returned KCNQ2 block -7.7 and KCNQ2 enhance inactive.
Screening CCc1ccccc1NC(=O)c1cc(=O)c2ccccc2o1 returned KCNQ2 block inactive and KCNQ2 enhance inactive.
Cc1noc(C)c1CSc1nc2[nH]ncc2c(=O)n1-c1ccccc1 was read as KCNQ2 block inactive.
`CC1CN(Cc2nnc(-c3ccccc3)o2)CC(C)O1` (stereo not given) gave KCNQ2 block inactive and KCNQ2 enhance inactive.
Screening COc1ccc(C(CC(=O)Nc2cc(C)ccn2)N2Cc3ccccc3C2=O)cc1 (stereo not given) returned KCNQ2 block inactive.
For CC(c1ccco1)N(C(=O)c1ccccc1F)c1ccccn1 (stereo not given) the results were KCNQ2 block inactive and KCNQ2 enhance inactive.
For C=CCN1C(=O)C(Cc2ccc(OCC)cc2)S/C1=N\N=C\c1cccs1 (stereo not given) the results were KCNQ2 block -5.6 and KCNQ2 enhance inactive.
`C=CCN(C(=O)CNS(=O)(=O)c1ccccc1)C(C(=O)NCCOC)c1cccnc1` (stereo not given) gave KCNQ2 block inactive and KCNQ2 enhance inactive.
Screening O=c1[nH]c2ccccc2nc1Cc1ccc([N+](=O)[O-])cc1 returned KCNQ2 block inactive and KCNQ2 enhance inactive.
For COc1ccc(NC(=O)CS(=O)(=O)Cc2ccccc2)c([N+](=O)[O-])c1 the results were KCNQ2 block inactive.
For CCC(CC)C(=O)OCC(=O)Nc1cccc([N+](=O)[O-])c1 the results were KCNQ2 block inactive.
COc1ccc(CN(C)C(=O)c2cc(-c3ccccc3)nc3ccc(C)cc23)c(OC)c1OC was read as KCNQ2 block -5.7 and KCNQ2 enhance inactive.
For O=C(CN1C(=O)C2CC=CCC2C1=O)Nc1nc2ccc(F)cc2s1 (stereo not given) the results were KCNQ2 block -6.73 and KCNQ2 enhance inactive.
Cc1ccc(OCC(=O)Nc2cnn(CCCC(=O)O)c2)c([N+](=O)[O-])c1 was read as KCNQ2 block inactive.
CC(C)CCN1C(=O)c2ccc(C(=O)N3CCCCC3)cc2C1=O was read as KCNQ2 block inactive and KCNQ2 enhance inactive.
Cc1ccc(C(=O)N2c3ccccc3N(Cc3ccccc3)C(=O)C2(C)C)cc1 was read as KCNQ2 block -5.6 and KCNQ2 enhance inactive.
For CC(OC(=O)c1ccccc1C(=O)N(C)c1ccccc1)C(=O)Nc1ccccc1[N+](=O)[O-] (stereo not given) the results were KCNQ2 block inactive and KCNQ2 enhance inactive.
For Cc1ccc(CCNS(=O)(=O)c2cc(Br)cnc2N)cc1 the results were KCNQ2 block inactive.
Screening O=C(CN(Cc1ccccc1Cl)S(=O)(=O)c1ccc(Cl)cc1)N/N=C/c1ccc(C(=O)O)cc1 returned KCNQ2 block inactive and KCNQ2 enhance inactive.
CC1=NN(C(=O)c2ccc(Cn3nc(C)c([N+](=O)[O-])c3C)cc2)C(O)(C(F)(F)F)C1 (stereo not given) was read as KCNQ2 block inactive and KCNQ2 enhance inactive.
